Measurements published in PubChem BioAssay (NCI).
Compounds without any hit were thinned out: in the full panel of roughly 83,000, 20% have a hit.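 Activity criterion: percent growth below 10, measured after cells in 96-well plates were exposed to a single compound concentration for 48 hours.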 A number with no mark means an inactive call. Calls of active or inactive are those of the source.

Columns and labels:
Experiment in all cases: NCI-60 one-dose screen, 48 h (100 = growth as untreated, 0 = no growth, -100 = all killed)
Details in all cases: 10 µM unless noted
NCI-H23 lung = test system: NCI-H23 lung
NCI-H226 lung = test system: NCI-H226 lung
NCI-H322M lung = test system: NCI-H322M lung
HOP-62 NSCLC = test system: HOP-62 NSCLC
NCI-H460 lung = test system: NCI-H460 lung
HOP-92 NSCLC = test system: HOP-92 NSCLC
A549/ATCC NSCLC = test system: A549/ATCC NSCLC
786-0 renal = test system: 786-0 renal
COLO 205 colon = test system: COLO 205 colon
DU-145 prostate = test system: DU-145 prostate
K-562 leukemia = test system: K-562 leukemia
MALME-3M melanoma = test system: MALME-3M melanoma
MDA-MB-231 breast = test system: MDA-MB-231 breast
RXF 393 renal = test system: RXF 393 renal
SF-268 CNS = test system: SF-268 CNS
SF-295 CNS = test system: SF-295 CNS
SF-539 CNS = test system: SF-539 CNS
UACC-257 melanoma = test system: UACC-257 melanoma
M14 melanoma = test system: M14 melanoma

| SMILES | growth (NCI-H23 lung) | growth (NCI-H226 lung) | growth (NCI-H322M lung) | growth (HOP-62 NSCLC) | growth (NCI-H460 lung) | growth (HOP-92 NSCLC) | growth (A549/ATCC NSCLC) | growth (786-0 renal) | growth (COLO 205 colon) | growth (DU-145 prostate) | growth (K-562 leukemia) | growth (MALME-3M melanoma) | growth (MDA-MB-231 breast) | growth (RXF 393 renal) | growth (SF-268 CNS) | growth (SF-295 CNS) | growth (SF-539 CNS) | growth (UACC-257 melanoma) | growth (M14 melanoma) |
| --- | --- | --- | --- | --- | --- | --- | --- | --- | --- | --- | --- | --- | --- | --- | --- | --- | --- | --- | --- |
| COc1cc(C2=NN(C=O)C(c3cccc(Nc4ccnc5cc(Cl)ccc45)c3)C2)cc(OC)c1OC (centres undefined) | 77% | 68.9% | 91.1% | 73% | 83.4% | 53.9% | 61.8% | 65.2% | 66.1% | 80.2% | 46.5% | 89.3% | 76.5% | 72.2% | 74.2% | 66.8% | 91.7% | 73.2% | 64.1% |
| c1ccc2nc(Cn3c[n+](Cc4ccc5ccccc5n4)c4ccccc43)ccc2c1 | 32% | 37.1% | 78.1% | 53.8% | 32.4% | -8.16% (active) | 54% | 66.7% | 6.96% (active) | 60.8% | 17.8% | 20.3% | 26.4% | 44.1% | 54.9% | 55.5% | 41.5% | -9.49% (active) | 21.7% |
| CCN(CC)CCNCC(=O)Oc1ccc(/C=C/C(=O)CC(=O)/C=C/c2ccc(OC(=O)CNCCN(CC)CC)c(OC)c2)cc1OC | 5.35% (active) | 21% | 55.4% | 34% | 3.7% (active) | 39.1% | 38.2% | -34.9% (active) | 17.1% | -56.6% (active) | -37.7% (active) | -0.278% (active) | 14% | -73% (active) | 13.5% | 27.3% | -35.9% (active) | 53.7% | -18.6% (active) |
| CCOc1cc(/C=C/C(=O)CC(=O)/C=C/c2ccc(OC(=O)CNc3nc4ccc(OC)cc4s3)c(OCC)c2)ccc1OC(=O)CNc1nc2ccc(OC)cc2s1 | 55.7% | 64.5% | 88.6% | 63.9% | 57.5% | 90.9% | 48.2% | 32.2% | 109% | 15.5% | 2.04% (active) | 94.4% | 64.5% | -29.9% (active) | 26% | 63.5% | 3.65% (active) | 67.6% | 21.1% |
| COc1cnc2c(c1)C(=O)c1c-2n(CCCN2CCNCC2)c(=O)c2cc(F)ccc12 | -3.16% (active) | -57.6% (active) | 13.7% | -8.55% (active) | -58.4% (active) | -7.94% (active) | -70.4% (active) | -94.3% (active) | -10.5% (active) | -0.602% (active) | -65.9% (active) | -60.7% (active) | 9.36% (active) | -36% (active) | 6.43% (active) | 0.838% (active) | -64.2% (active) | 10.8% | -56.7% (active) |
| O=C(Nc1nc2c(C(F)(F)F)cccc2s1)c1cc(Cl)ccc1O | 3.47% (active) | -3.02% (active) | 4.87% (active) | -7.84% (active) | 2.33% (active) | -27.8% (active) | 3.66% (active) | 1.42% (active) | -69.9% (active) | 23% | 5.1% (active) | -24.8% (active) | -13.2% (active) | -5.36% (active) | 21.2% | -21.2% (active) | 15% | -23.7% (active) | 8.01% (active) |
| CCOC(=O)OCC(=O)[C@@]1(O)CC[C@H]2[C@@H]3CCC4=CC(=O)CC[C@]4(C)[C@H]3[C@@H](O)C[C@@]21C | 111% | 70.1% | 99.2% | 98.5% | 102% | 72.5% | 74.2% | 108% | 104% | 101% | 111% | 75.7% | 98.2% | 127% | 94% | 129% | 91.3% | 93.4% | 90.7% |
| CNNc1ncnc2c1cnn2-c1ccc(S(N)(=O)=O)cc1 | 94.2% | 91.3% | 104% | 85.6% | 117% | 41.5% | 92.9% | 91.7% | 120% | 112% | 78.3% | 112% | 89.5% | 16% | 106% | 84% | 93.8% | 89% | 95% |
| COc1ccc2ncccc2c1Cc1c(OC)ccc2ncccc12 | 80.1% | 80% | 96.6% | 65% | 82.4% | 58.1% | 64.5% | 89.1% | 79.9% | 91.5% | 21.5% | 55.9% | 71.1% | 82.1% | 84.2% | 63.9% | 75% | 68.2% | 56.5% |
| CCCCCCCCCCCCCCCCNC(=O)Nc1ccc2ccccc2c1 | 103% | 108% | 110% | 105% | 99.2% | 74.5% | 107% | 104% | 103% | 126% | 111% | 95.4% | 98.1% | 104% | 126% | 106% | 106% | 95.5% | 94.9% |
| Nc1nc(Nc2ccccc2SSc2ccccc2Nc2nc(N)nc(-c3ccc(I)cc3)n2)nc(-c2ccc(I)cc2)n1 | 47.3% | 69.8% | 81.1% | 26.1% | 54.8% | 107% | -19.9% (active) | 86.9% | 112% | 66% | 68.7% | 103% | 55% | 88.2% | 43% | 47.6% | 89.2% | 110% | 77.2% |
| N#Cc1ccc(-c2csc(Nc3ccc4nc5n(c(=O)c4c3)CCC5)n2)cc1 | 105% | 105% | 104% | 108% | 101% | 169% | 101% | 104% | 109% | 109% | 96.8% | 102% | 104% | 106% | 106% | 98.2% | 101% | 108% | 103% |
| O=C(/C=C/c1ccc(C(F)(F)F)cc1)c1ccc(Nc2nc(NCCO)nc(NCCO)n2)cc1 | 84.3% | 75.3% | 74.8% | 22.3% | 82.8% | 99.3% | 34.9% | 30.4% | 37.3% | 52.9% | 11.7% | 66.2% | 71% | 74.2% | 54% | 44.6% | 29.3% | 80.8% | 65.4% |
| O=C(CC1Sc2ccccc2NC1=O)NNc1cccc(Cl)c1Cl (centres undefined) | 77% | 73.9% | 73.5% | 84.6% | 66.2% | 24.4% | 92.3% | 95.3% | 82.2% | 108% | 89.1% | 54.6% | 83.5% | 97.6% | 91.4% | 92.4% | 67.3% | 99.1% | 112% |
| CCN(CC)CCSc1ncnc2c1cnn2-c1ccc(S(N)(=O)=O)cc1 | 94.9% | 92.9% | 102% | 98.4% | 85.9% | 50.9% | 84.7% | 95.3% | 113% | 97% | 63.2% | 69.1% | 93.3% | 34.2% | 105% | 54.5% | 94.4% | 65.5% | 98.6% |
| COc1cc(Cl)cc(-c2nn(-c3cccc(NC(=O)c4cc(C(F)(F)F)cc(C(F)(F)F)c4)c3)cc2-c2ccncc2)c1 | 72.1% | 76% | 80.3% | 103% | 40.9% | 46.8% | 43.5% | 80.2% | 88.7% | 78.2% | 38% | 104% | 56.7% | 67.7% | 89.2% | 42.1% | 80% | 79.3% | 67.3% |
